Among all 56,000 sequences or so, about 5,400 (9.6%) were called active. No stated cut-off is given here; in the data, active = GI50 up to about 1.1 µM and inactive = higher. Shown is part of a subset that was picked to be rich in actives. Measured potencies and affinities stand elsewhere.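 Assay format: 96-well plates, 48-hour exposure. GI50: concentration for 50% inhibition of growth.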

The test system of this experiment is K562. Put plainly: NCI tumour cell line growth inhibition, 48 h.
“[Bis(aminomethyl)pentamethylenesilane]dichloropaltinum(II), CHEMBL2146202” had a GI50 of 3.47 µM.

On to “[Bis(aminomethyl)tetramethylenesilane]dichloropaltinum(II), CHEMBL2146205”, for which the GI50 turned out to be 10.2 µM.

The substance “[Bis(aminomethyl)tetramethylenesilane]tetrachloropaltinum(IV), CHEMBL2146189” had a GI50 of 2.57 µM.

The substance “cis-Bis[[(trimethylsilyl)methyl]amino]tetrachloroplatinum(IV), CHEMBL2146191” came in with a GI50 of 2.92 µM.

In turn, “[Bis(aminomethyl)dimethylsilane]tetrachloroplatinum(IV), CHEMBL2146190” gave a GI50 of 3.78 µM.

Turning to “[Bis(aminomethyl)diethylsilane]tetrachloroplatinum(IV), CHEMBL2146203”, the GI50 is 0.916 µM.

With “[Bis(aminomethyl)pentamethylenesilane]tetrachloropaltinum(IV), CHEMBL2146204”, the GI50 amounted to 1.79 µM.

Substance “[Bis(aminomethyl)ethylmethylsilane]tetrachloroplatinum(IV), CHEMBL2146192” yielded a GI50 of 1.69 µM.

Turning to “[Bis(aminomethyl)dimethylsilane]dichloroplatinum (II), CHEMBL2146201”, the GI50 stood at 16.5 µM.

As to CISPLATIN, CHEMBL11359, the GI50 turned out to be 5.56 µM.

In turn, CHLOROTRIPHENYLSTANNANE, CHEMBL515580 showed a GI50 of 0.0256 µM.

“mu-(1,7-nanodiamine-N,N')bis-(cis-aminedichloroplatimum (II)), CHEMBL2146215” showed a GI50 of 30.7 µM.

The record behind these values is ChEMBL document CHEMBL1201862, “PubChem BioAssay data set” (2004).
